Results reported in paper PMC10163288.
Not all results are given here. The true hit rate is not given.

B1: il10ra_site1_normal_mot_HHH_b2_00984_000000042_0001_1_20_H_._HHH_b2_07534_0001_0000600066_0000001_1 (protein)
chain: SSSSDEEEKRLEELLEEVRELLERGDPERAARLAQELLRHIFRASDEEALQELWELIKREASSSS
B2: il10ra_site1_normal_mot_HHH_b2_03328_af2_000000127_0001_1_19_H_._HHH_b1_03894_0001_0000100001_0000001_0 (protein)
chain: SSSSSSNELYELSREALELFANGNPEEAQRVVEEAIELAEELGNRVILFTLRHLLRVISSSSSSS
B3: il10ra_site1_normal_mot_HHH_b1_08477_000000091_0001_40_57_H_._HHH_b2_05084_0001_0000800035_0000001_0 (protein)
chain: SSSSDIAEETARFLLEMAERLIEQGNPEYARQALRFALRLARDAGNPELEEEIQKLLEELGSSSS
B4: il10ra_site1_normal_mot_HHH_b2_06857_af2_000000179_0001_42_54_H_._HHH_b2_07752_af2_0001_0000500038_0000002_0 (protein)
chain: SSSSNELHEELYELIRKAAELARNGNPEEAEKVLEEARKIAEELNNELAEFQIRFLERLLSSSSS
B5: il10ra_site1_sap_4_mot_HHH_b2_01447_af2_000000258_0001_1_20_H_._HHH_b1_07772_0001_0000100001_0000002_0_0001 (protein)
chain: SSSSDTRELYRLSREAMELLARGNPEEAEKVLEEAIEIAREAGDFNFLFNLEHVLKVIEQSSSSS
B6: il10ra_site1_sap_15_mot_HHH_b2_05813_000000266_0001_1_19_H_._ems_3hC_1310_0001_af2_0001_0000600040_0000002_0_0001 (protein)
chain: SSSSADEEFEFTREKYEEARELLQNGNPEEAEEVLEEAREYLKEAGNWAALFAVEVLLKQLSSSS
B7: il10ra_site1_normal_mot_HHH_b2_02537_000000065_0001_1_20_H_._HHH_b1_07925_0001_0000100001_0000001_0 (protein)
chain: SSSSTDEVFEFTRRVIEEASELFRNGNPEEAERVLEEAREYLEELGDELALRSVEHLLRAISSSS
B8: il10ra_site1_sap_19_mot_HHH_b1_05214_000000232_0001_38_57_H_._HHH_b2_00758_0001_0000400024_0000001_0_0001 (protein)
chain: SSSSDIRELYELSREAVELRHEGNPEEAEKVVEEAEELARELNNRVLLAVIEWLREAIETSSSSS
B9: il10ra_site1_sap_16_mot_HHH_b1_06789_af2_000000041_0001_1_20_H_._HHH_b2_05269_af2_0001_0000200010_0000002_0_0001 (protein)
chain: SSSSDVEEELRELLKELEELVEEGDEEKFLRVAMEALHLAFQARDEEVLQLLWELAKELASSSSS
B10: il10ra_site1_normal_mot_HHH_b2_02693_af2_000000213_0001_19_35_H_._HHH_b2_04275_0001_0000300016_0000001_0_af2pred_0001 (protein)
chain: SSSSSSEESEELLEQLEEALRRGDEELIARLVLEIARLAEELNDKELVEELLRLLVEHQSSSSSS
B11: il10ra_site1_normal_mot_8756ee2cf497b5429c717dfc0c0bcfd6_0001_000000186_0001_1_13_H_._HHH_b2_00624_0001_0000300028_0000001_0_af2pred_0001 (protein)
chain: SSSSSEEAEELYRLLREAAELHWEGNPEEARELLEEAEELAKEAGNLNALAVIRFLLEVAGSSSS
B12: il10ra_site1_normal_mot_HHH_b2_00943_af2_000000149_0001_1_17_H_._d3c612d18aab0e0945b39b51a1e20ad4_0001_1_af2_0001_0000500040_0000001_0_af2pred_0001 (protein)
chain: SAEEVLQRQVERDPDDASALHLLLLVLAAKEGDPELVQLLRRANELSREGNPEEAREILQEAIER
B13: il10ra_site1_sap_27_mot_104c758fc23488854646035ccb2100c6_0001_000000282_0001_15_29_H_._5a9d7fc92c57439179869c3e1d567c11_0001_0001_0000100005_0000001_0_0001_af2p … (protein)
chain: SSSSSPLEKKLEATTKYLKFCLSHNDLEGIKSGLIALKQLGDESGNEEAKKVAAEVEEKLKSSSS
B14: il10ra_site1_normal_mot_HHH_b1_01779_000000096_0001_43_57_H_._HHH_b2_08219_0001_0000100005_0000001_0_af2pred_0001 (protein)
chain: SSSSNKEEAERSVRLLLELAKRLEDPERARAALRDARRTAEYVNDPELEELVEEVEREVLSSSSS
B15: il10ra_site1_sap_19_mot_HHH_b2_02053_af2_000000006_0001_3_19_H_._HHH_b1_07370_0001_0000100001_0000002_0_0001 (protein)
chain: SSSSSDEEVEELLKEAEELAEEGNPEEAAKVLLEAVRLAIQAGDEEALQKVWEVVKELAKSSSSS
B16: il10ra_site1_sap_23_mot_HHH_b2_03708_000000000_0001_1_18_H_._HHH_b1_08343_0001_0000300038_0000001_0_0001 (protein)
chain: SSSSDLEKEIFHLLIEAYHLLQRGDEEEARELLEEAKELAEELNDPALLRAVEVLLAKLDSSSSS
B17: il10ra_site1_sap_14_mot_HHH_b2_05343_000000235_0001_19_35_H_._HHH_b2_05666_0001_0000600037_0000001_0_0001 (protein)
chain: SSSSDQEFYKAVEEAIEKAIKLEKNGNPEEAERLLEEILEKAEELGNWAARWSIRHLLELLSSSS
B18: il10ra_site1_sap_19_mot_HHH_b2_05984_000000071_0001_38_52_H_._919c246ba0fc10ef4578bdc7f1052ff8_0001_0001_0000100004_0000001_0_0001 (protein)
chain: NELEEELEELVERGDEEKVAELAVKVAKEKGSFSPEQLEALRRFIEALFRDNKKVAEHLARLVID
B19: il10ra_site1_normal_mot_HHH_b2_07579_000000275_0001_1_19_H_._HHH_b1_01139_af2_0001_0000300023_0000001_0_af2pred_0001 (protein)
chain: SSSSSEEKRKVLELLRKALEIEDKEEAEKVVEEAVRLAEELNDPLAAKLAEMLLEQLEKGSSSSS
B20: il10ra_site1_sap_25_mot_HHH_b2_07388_000000275_0001_18_35_H_._7abaf38a3307e851c9e6880adce6b300_0001_1_0001_0000100003_0000001_0_0001_af2pred_0001 (protein)
chain: SSSSDEEEEEVEKLLEELEKLLERGDREEVFRLFREAARIIAELRDEEAFRRLQELLKRLFSSSS
B21: il10ra_site1_normal_mot_HHH_b2_00345_af2_000000013_0001_42_56_H_._HHH_b2_01857_0001_0000400035_0000002_0 (protein)
chain: SSSSSDEEEEEVEELLEEAKHIEDHEKRIEILLEATHLALRAQDPELVQLVWEVFHRLIRSSSSS
B22: il10ra_site1_normal_mot_HHH_b1_02062_000000185_0001_1_20_H_._HHH_b1_08089_0001_0000100003_0000001_0_af2pred_0001 (protein)
chain: SSSSDVEERVEELFEEVEELLRQGDVEEAFKVSREMIELASENQDDEAAELAREASRLFARSSSS
B23: il10ra_site1_normal_mot_HHH_b1_00999_000000080_0001_41_55_H_._HHH_b2_01363_af2_0001_0000100001_0000002_0 (protein)
chain: SSSSSSEEVEEEVERLLEEAKEIEDPEEAMRVLLEALQIALRNNNKELLQLVWRIIKELGSSSSS
B24: il10ra_site1_normal_mot_HHH_b2_03220_af2_000000223_0001_23_40_H_._HHH_b1_01843_af2_0001_0000200015_0000002_0 (protein)
chain: SSSSSSSEAEEVWRLLREALHIDDEEEVQELLEEAKRLAEELNSEVLRIVIEFLERDLSSSSSSS
B25: il10ra_site1_sap_13_mot_HHH_b2_04993_000000082_0001_43_55_H_._0a28df53656836c8faf163f96bad2529_0001_1_af2_0001_0000100004_0000002_0_0001_af2pred_0001 (protein)
chain: SSSSDEEEERLEELLEEVEELLRQGDPEEAARLLFEVAKLAAELNDDEILKLVQELVHLLFSSSS
B26: il10ra_site1_normal_mot_HHH_b2_00475_000000107_0001_44_57_H_._HHH_b1_04904_0002_0000200015_0000002_0 (protein)
chain: SSSSDIIEVLYRLQHAVAKGDEEEIEELLEELEELLKKASEEERKYIEILLHFARAQLELLSSSS
B27: il10ra_site1_normal_mot_HHH_b2_02337_000000026_0001_38_52_H_._HHH_b1_01890_af2_0001_0000100004_0000001_1 (protein)
chain: SSSSDEEEKAEELIREAEELAENGNPEEAARVAQEALRLILELGDEEALQLLWEAVRRLARSSSS
B28: il10ra_site1_sap_21_mot_HHH_b1_06914_000000280_0001_1_18_H_._HHH_b2_08153_0001_0000400035_0000001_0_0001 (protein)
chain: SSSSSREELREEVEEVIEELEEKNDTKLLHRLMELYKRAAELGDEELVREIFEVLLRIVQKSSSS
B29: il10ra_site1_normal_mot_HHH_b1_01821_000000158_0001_23_39_H_._HHH_b1_01350_af2_0001_0000300008_0000001_0 (protein)
chain: SSSSSSDEEREEAEELLEEAKHVEDPERFIELILEAVRLALRSGDEELLQEIWELFKRKSSSSSS

The binders below were run against il10ra, Q13651 (assay: yeast display titration).
Chain of il10ra, Q13651 (Q13651 whole entry): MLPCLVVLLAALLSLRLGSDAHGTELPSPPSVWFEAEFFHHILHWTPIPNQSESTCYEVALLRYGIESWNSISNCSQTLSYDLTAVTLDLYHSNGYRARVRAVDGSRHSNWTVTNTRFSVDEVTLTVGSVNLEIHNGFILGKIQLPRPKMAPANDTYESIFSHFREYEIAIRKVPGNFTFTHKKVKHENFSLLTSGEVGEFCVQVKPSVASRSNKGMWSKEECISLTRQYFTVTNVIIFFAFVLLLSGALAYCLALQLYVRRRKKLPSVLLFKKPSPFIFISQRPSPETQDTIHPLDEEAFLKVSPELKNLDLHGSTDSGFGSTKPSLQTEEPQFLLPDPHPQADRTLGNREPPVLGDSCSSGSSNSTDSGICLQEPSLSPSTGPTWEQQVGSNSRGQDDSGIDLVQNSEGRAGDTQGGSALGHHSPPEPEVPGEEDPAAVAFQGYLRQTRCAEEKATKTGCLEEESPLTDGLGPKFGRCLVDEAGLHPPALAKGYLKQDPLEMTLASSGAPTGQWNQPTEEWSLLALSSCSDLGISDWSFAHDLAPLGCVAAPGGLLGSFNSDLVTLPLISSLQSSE

Apparent Kd, inactive:
B1 no binding seen
B2 no binding seen
B3 no binding seen
B4 no binding seen
B5 no binding seen
B6 no binding seen
B7 no binding seen
B8 no binding seen
B9 no binding seen
B10 no binding seen
B11 no binding seen
B12 no binding seen
B13 no binding seen
B14 no binding seen
B15 no binding seen
B16 no binding seen
B17 no binding seen
B18 no binding seen
B19 no binding seen
B20 no binding seen
B21 no binding seen
B22 no binding seen
B23 no binding seen
B24 no binding seen
B25 no binding seen
B26 no binding seen
B27 no binding seen
B28 no binding seen
B29 no binding seen
